Reference: the supplement of paper PMC8728848
This is one part of a sample in which the strongest signals are shown more often than they occur.

Tests used:
Assay in all cases: glycan array binding signal (z-score within array); higher = stronger binding
Conditions in all cases: glycan notation: IUPAC condensed, linker removed
[1] = biological target: Fuc(a1-2)Gal(b1-3)GalNAc(b1-3)Gal(a1-4)Gal(b1-4)Glc
Outline: (§1)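 Columns mapping to the same glycan were averaged after glycan names were converted to IUPAC-condensed notation. The data come from 3228 arrays in the Consortium for Functional Glycomics database, limited to those with an available protein sequence. Binding is reported as a within-array Z-score averaged across arrays of one protein sequence and across linkers.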

[2] = biological target: Fuc(a1-2)Gal(b1-3)GlcNAc(b1-3)Gal(b1-4)Glc
Outline: as §1

[3] = biological target: Fuc(a1-2)Gal(b1-3)GlcNAc(b1-3)GalNAc
Outline: as §1

[4] = biological target: Fuc(a1-2)Gal(b1-3)[Fuc(a1-4)]GlcNAc(b1-3)[Fuc(a1-3)[Gal(b1-4)]GlcNAc(b1-6)]Gal(b1-4)Glc
Outline: as §1

Fuc(a1-2)Gal(b1-4)Glc = biological target: Fuc(a1-2)Gal(b1-4)Glc
Outline: as §1

Fuc(a1-2)Gal(b1-4)Glc6S = biological target: Fuc(a1-2)Gal(b1-4)Glc6S
Outline: as §1

[5] = biological target: Fuc(a1-2)Gal(b1-4)GlcNAc(b1-3)Gal(b1-4)GlcNAc
Outline: as §1

[6] = biological target: Fuc(a1-2)Gal(b1-4)GlcNAc(b1-3)Gal(b1-4)GlcNAc(b1-3)Gal(b1-4)GlcNAc
Outline: as §1

[7] = biological target: Fuc(a1-2)Gal(b1-4)[Fuc(a1-3)]GlcNAc
Outline: as §1

[8] = biological target: Fuc(a1-2)Gal(b1-4)[Fuc(a1-3)]GlcNAc(b1-2)Man(a1-3)[Fuc(a1-2)Gal(b1-4)[Fuc(a1-3)]GlcNAc(b1-2)Man(a1-6)]Man(b1-4)GlcNAc(b1-4)[Fuc(a1-6)]GlcNAc
Outline: as §1

[9] = biological target: Fuc(a1-2)Gal(b1-4)[Fuc(a1-3)]GlcNAc(b1-2)[Fuc(a1-2)Gal(b1-4)[Fuc(a1-3)]GlcNAc(b1-4)]Man(a1-3)[Fuc(a1-2)Gal(b1-4)[Fuc(a1-3)]GlcNAc(b1-2)Man(a1-6)]Man(b1-4)GlcNAc(b1-4)GlcNAc
Outline: as §1

[10] = biological target: Fuc(a1-2)Gal(b1-4)[Fuc(a1-3)]GlcNAc(b1-3)Gal(b1-4)[Fuc(a1-3)]GlcNAc
Outline: as §1

[11] = biological target: Fuc(a1-2)Gal(b1-4)[Fuc(a1-3)]GlcNAc(b1-3)Gal(b1-4)[Fuc(a1-3)]GlcNAc(b1-3)Gal(b1-4)[Fuc(a1-3)]GlcNAc
Outline: as §1

[12] = biological target: Fuc(a1-2)[Gal(a1-3)]Gal(b1-3)GlcNAc
Outline: as §1

[13] = biological target: Fuc(a1-2)[Gal(a1-3)]Gal(b1-3)GlcNAc(b1-2)Man(a1-3)[Fuc(a1-2)[Gal(a1-3)]Gal(b1-3)GlcNAc(b1-2)Man(a1-6)]Man(b1-4)GlcNAc(b1-4)[Fuc(a1-6)]GlcNAc
Outline: as §1

[14] = biological target: Fuc(a1-2)[Gal(a1-3)]Gal(b1-4)GlcNAc(b1-2)Man
Outline: as §1

[15] = biological target: Fuc(a1-2)[GalNAc(a1-3)]Gal(b1-3)GalNAc(a1-3)[Fuc(a1-2)]Gal(b1-4)GlcNAc
Outline: as §1

[16] = biological target: Fuc(a1-2)[GalNAc(a1-4)]Gal(b1-4)GlcNAc
Outline: as §1

[17] = biological target: Fuc(a1-3)[Gal(b1-4)]GlcNAc
Outline: as §1

[18] = biological target: Fuc(a1-3)[Gal(b1-4)]GlcNAc(b1-3)Gal(b1-4)[Fuc(a1-3)]GlcNAc(b1-3)Gal(b1-4)[Fuc(a1-3)]GlcNAc
Outline: as §1

Gal(a1-3)Gal = biological target: Gal(a1-3)Gal
Outline: as §1

Gal(b1-2)Gal = biological target: Gal(b1-2)Gal
Outline: as §1

[19] = biological target: Gal(b1-3)GlcNAc(a1-6)Gal(b1-4)GlcNAc
Outline: as §1

[20] = biological target: Gal(b1-3)GlcNAc(b1-2)Man(a1-3)[GlcNAc(b1-4)][Gal(b1-3)GlcNAc(b1-2)Man(a1-6)]Man(b1-4)GlcNAc(b1-4)GlcNAc
Outline: as §1

[21] = biological target: Gal(b1-3)GlcNAc(b1-3)Gal(b1-4)GlcNAc
Outline: as §1

[22] = biological target: Gal(b1-3)GlcNAc(b1-3)Gal(b1-4)[Fuc(a1-3)]GlcNAc(b1-6)[Gal(b1-3)GlcNAc(b1-3)]Gal(b1-4)Glc
Outline: as §1

Gal(b1-3)GlcNAc6S = biological target: Gal(b1-3)GlcNAc6S
Outline: as §1

[23] = biological target: Gal(b1-3)[Fuc(a1-4)]GlcNAc(b1-3)Gal(b1-3)[Fuc(a1-4)]GlcNAc
Outline: as §1

[24] = biological target: Gal(b1-3)[Fuc(a1-4)]GlcNAc(b1-3)Gal(b1-4)[Fuc(a1-3)]GlcNAc
Outline: as §1

Gal(b1-4)GlcNAc = biological target: Gal(b1-4)GlcNAc
Outline: as §1

[25] = biological target: Gal(b1-4)GlcNAc(b1-2)[Gal(b1-4)GlcNAc(b1-4)]Man(a1-3)[Gal(b1-4)GlcNAc(b1-2)Man(a1-6)]Man(b1-4)GlcNAc(b1-4)GlcNAc
Outline: as §1

[26] = biological target: Gal(b1-4)GlcNAc(b1-2)[Gal(b1-4)GlcNAc(b1-6)]Man(a1-6)[GlcNAc(b1-4)][Gal(b1-4)GlcNAc(b1-2)Man(a1-3)]Man(b1-4)GlcNAc(b1-4)GlcNAc
Outline: as §1

[27] = biological target: Gal(b1-4)GlcNAc(b1-3)Gal(b1-4)GlcNAc(b1-6)[Gal(b1-3)]GalNAc
Outline: as §1

[28] = biological target: Gal(b1-4)GlcNAc(b1-3)[GlcNAc(b1-6)]Gal(b1-4)GlcNAc
Outline: as §1

[29] = biological target: Gal3S(b1-3)[Fuc(a1-4)]GlcNAc
Outline: as §1

Gal6S(b1-4)Glc6S = biological target: Gal6S(b1-4)Glc6S
Outline: as §1

GalNAc(b1-6)GalNAc = biological target: GalNAc(b1-6)GalNAc
Outline: as §1

Glc(a1-6)Glc(a1-6)Glc = biological target: Glc(a1-6)Glc(a1-6)Glc
Outline: as §1

[30] = biological target: GlcNAc(b1-2)[GlcNAc(b1-4)]Man(a1-3)[GlcNAc(b1-4)][GlcNAc(b1-2)Man(a1-6)]Man(b1-4)GlcNAc(b1-4)GlcNAc
Outline: as §1

[31] = biological target: GlcNAc(b1-3)Gal(b1-3)GalNAc
Outline: as §1

[32] = biological target: GlcNAc(b1-3)Gal(b1-4)GlcNAc(b1-3)Gal(b1-4)GlcNAc(b1-3)Gal(b1-4)GlcNAc(b1-3)Gal(b1-4)GlcNAc(b1-2)[GlcNAc(b1-3)Gal(b1-4)GlcNAc(b1-3)Gal(b1-4)GlcNAc(b1-3)Gal(b1-4)GlcNAc(b1-3)Gal(b1-4)GlcNAc(b1-6)]Man(a1-6)[GlcNAc(b1-3)Gal(b1-4)GlcNAc(b1-3)Gal(b1-4)GlcNAc(b1-3)Gal(b1-4)GlcNAc(b1-3)Gal(b1-4)GlcNAc(b1-2)Man(a1-3)]Man(b1-4)GlcNAc(b1-4)[Fuc(a1-6)]GlcNAc
Outline: as §1

Man(a1-6)Man = biological target: Man(a1-6)Man
Outline: as §1

[33] = biological target: Neu5Ac(a2-3)Gal(b1-4)GlcNAc(b1-3)Gal(b1-4)GlcNAc
Outline: as §1

[34] = biological target: Neu5Ac(a2-3)Gal(b1-4)GlcNAc(b1-3)Gal(b1-4)GlcNAc(b1-6)[Gal(b1-3)]GalNAc
Outline: as §1

[35] = biological target: Neu5Ac(a2-3)Gal(b1-4)GlcNAc(b1-6)[Gal(b1-3)]GalNAc
Outline: as §1

[36] = biological target: Neu5Ac(a2-3)[GalNAc(b1-4)]Gal(b1-4)GlcNAc(b1-3)GalNAc
Outline: as §1

[37] = biological target: Neu5Ac(a2-6)Gal(b1-4)GlcNAc(b1-2)Man(a1-3)[Neu5Ac(a2-3)Gal(b1-4)GlcNAc(b1-2)Man(a1-6)]Man(b1-4)GlcNAc(b1-4)GlcNAc
Outline: as §1

[38] = biological target: Neu5Ac(a2-6)Gal(b1-4)GlcNAc(b1-2)Man(a1-6)[Man(a1-3)]Man(b1-4)GlcNAc(b1-4)GlcNAc
Outline: as §1

[39] = biological target: Neu5Ac(a2-6)GalNAc(b1-4)GlcNAc
Outline: as §1

[40] = biological target: Neu5Ac(a2-8)Neu5Ac(a2-8)Neu5Ac(a2-3)[GalNAc(b1-4)]Gal(b1-4)Glc
Outline: as §1

Neu5Gc(a2-3)Gal(b1-4)Glc = biological target: Neu5Gc(a2-3)Gal(b1-4)Glc
Outline: as §1

[41] = biological target: Neu5Gc(a2-8)Neu5Gc(a2-3)Gal(b1-4)GlcNAc(b1-3)Gal(b1-4)GlcNAc
Outline: as §1

B1: LecB LY19 (Pseudomonas aeruginosa) (protein)
chain: MATQGVFTLPANTQFGVTAFANSAGTQTVNVQVNNETVATFTGQSTNNGIIGSKVLNSGGGGKVQILVSVNGRSSDLVSAQVILANELNFALVGSEDSTDNDYNDAVVVINWPLG
[1]
  glycan array binding signal (z-score): 1.77
[2]
  glycan array binding signal (z-score): 1.85
[3]
  glycan array binding signal (z-score): 1.49
[4]
  glycan array binding signal (z-score): 1.32
Fuc(a1-2)Gal(b1-4)Glc
  glycan array binding signal (z-score): 1.5
Fuc(a1-2)Gal(b1-4)Glc6S
  glycan array binding signal (z-score): 1.37
[5]
  glycan array binding signal (z-score): 3.29
[6]
  glycan array binding signal (z-score): 3.69
[7]
  glycan array binding signal (z-score): 2.54
[8]
  glycan array binding signal (z-score): 5.32
[9]
  glycan array binding signal (z-score): 0.085
[10]
  glycan array binding signal (z-score): 5.07
[11]
  glycan array binding signal (z-score): 3.27
[12]
  glycan array binding signal (z-score): -0.452
[13]
  glycan array binding signal (z-score): 0.089
[14]
  glycan array binding signal (z-score): 9.41
[15]
  glycan array binding signal (z-score): -0.497
[16]
  glycan array binding signal (z-score): 2.12
[17]
  glycan array binding signal (z-score): 1.65
[18]
  glycan array binding signal (z-score): 2.77
Gal(a1-3)Gal
  glycan array binding signal (z-score): -0.538
Gal(b1-2)Gal
  glycan array binding signal (z-score): -0.514
[19]
  glycan array binding signal (z-score): -0.55
[20]
  glycan array binding signal (z-score): -0.306
[21]
  glycan array binding signal (z-score): -0.553
[22]
  glycan array binding signal (z-score): 0.2
Gal(b1-3)GlcNAc6S
  glycan array binding signal (z-score): -0.533
[23]
  glycan array binding signal (z-score): 3.35
[24]
  glycan array binding signal (z-score): 4.05
Gal(b1-4)GlcNAc
  glycan array binding signal (z-score): -0.551
[25]
  glycan array binding signal (z-score): -0.3
[26]
  glycan array binding signal (z-score): -0.542
[27]
  glycan array binding signal (z-score): -0.545
[28]
  glycan array binding signal (z-score): 0.575
[29]
  glycan array binding signal (z-score): 3.07
Gal6S(b1-4)Glc6S
  glycan array binding signal (z-score): -0.533
GalNAc(b1-6)GalNAc
  glycan array binding signal (z-score): -0.559
Glc(a1-6)Glc(a1-6)Glc
  glycan array binding signal (z-score): -0.491
[30]
  glycan array binding signal (z-score): -0.556
[31]
  glycan array binding signal (z-score): -0.542
[32]
  glycan array binding signal (z-score): 0.196
Man(a1-6)Man
  glycan array binding signal (z-score): -0.329
[33]
  glycan array binding signal (z-score): -0.547
[34]
  glycan array binding signal (z-score): -0.554
[35]
  glycan array binding signal (z-score): -0.147
[36]
  glycan array binding signal (z-score): -0.553
[37]
  glycan array binding signal (z-score): -0.539
[38]
  glycan array binding signal (z-score): 0.735
[39]
  glycan array binding signal (z-score): -0.55
[40]
  glycan array binding signal (z-score): -0.546
Neu5Gc(a2-3)Gal(b1-4)Glc
  glycan array binding signal (z-score): -0.511
[41]
  glycan array binding signal (z-score): -0.556
